Growth data for 8 molecules are collected here from PubChem BioAssay (NCI).

Among the test systems are NCI-H23 lung; NCI-H226 lung; NCI-H322M lung; HOP-62 NSCLC; NCI-H460 lung; NCI-H522 lung; A549/ATCC NSCLC; 786-0 renal; COLO 205 colon; DU-145 prostate; K-562 leukemia; MALME-3M melanoma; MDA-MB-231 breast; RXF 393 renal; SF-268 CNS; SF-295 CNS; SF-539 CNS; UACC-257 melanoma; M14 melanoma; HCT-15 colon.
Assay in all cases: NCI-60 one-dose screen, 48 h (100 = growth as untreated, 0 = no growth, -100 = all killed)
Common to all, as to settings: 10 µM unless noted

About 83,000 compounds went through this panel and 20% of them were active in at least one assay; those are over-represented in the sample as a whole.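 Step 1: grow cells in 96-well plates. Step 2: add test compound at a single concentration. Step 3: incubate 48 h. Step 4: record percent growth.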 A number with no mark means an inactive call. The source made the active and inactive calls. The calls were made as follows: active = growth percent below 10; inactive = the rest.

On to `O=C(CN1CCCCC1)Sc1nnc2sc3ccccc3n12`, for which the growth in the experiment with NCI-H23 lung is 93.1%; in the experiment with NCI-H226 lung it was 84.9%; in the experiment on NCI-H322M lung it was 111%; in the experiment on HOP-62 NSCLC, 89.9%; with NCI-H460 lung it was 103%; with NCI-H522 lung it was 99.5%. The growth in the experiment with A549/ATCC NSCLC was 109%; in the experiment on 786-0 renal, 106%; in the experiment with COLO 205 colon it was 121%; in the experiment with DU-145 prostate, 112%; in the experiment on K-562 leukemia, 99.6%; with MALME-3M melanoma it was 97.5%. For the same molecule, the growth is 97.4% in the experiment on MDA-MB-231 breast; 108% in the experiment with RXF 393 renal; 102% in the experiment on SF-268 CNS; 110% in the experiment on SF-295 CNS; 101% in the experiment on SF-539 CNS; 102% in the experiment with UACC-257 melanoma. Also, the growth in the experiment on M14 melanoma is 98%; in the experiment on HCT-15 colon, 112%.
In the case of `C[n+]1c2ccccc2c(Nc2ccc(N3CCCCC3)cc2)c2[nH]c3ccccc3c21`, the growth in the experiment with NCI-H23 lung is -76.3% (active); in the experiment with NCI-H226 lung it was -56.5% (active); in the experiment on NCI-H322M lung, -95.2% (active); in the experiment with HOP-62 NSCLC, -93.8% (active); with NCI-H460 lung, -84.1% (active); in the experiment with NCI-H522 lung, -96.5% (active). In addition, the growth in the experiment with A549/ATCC NSCLC was -88% (active); in the experiment on 786-0 renal, -98.5% (active); in the experiment with COLO 205 colon, -87% (active); in the experiment with DU-145 prostate, -95.7% (active); with K-562 leukemia, -74% (active); with MALME-3M melanoma, -77.8% (active). For the same molecule, the growth is -91.1% (active) in the experiment with MDA-MB-231 breast; -96.5% (active) in the experiment on RXF 393 renal; -93.4% (active) in the experiment with SF-268 CNS; -85.7% (active) with SF-295 CNS; -99.1% (active) with SF-539 CNS; -98.7% (active) in the experiment with UACC-257 melanoma. The growth in the experiment on M14 melanoma is -97.3% (active); in the experiment with HCT-15 colon, -78.8% (active).
With `CCOC(=O)c1c(NC(=O)C2CCCCC2C(=O)O)sc2c1CCCC2` (stereo not given), the growth was 99.4% in the experiment with NCI-H23 lung; 95.5% in the experiment with NCI-H226 lung; 86.4% with NCI-H322M lung; 104% in the experiment on HOP-62 NSCLC; 109% with NCI-H460 lung; 94% in the experiment with NCI-H522 lung. Moreover, the growth in the experiment with A549/ATCC NSCLC was 97.6%; in the experiment with 786-0 renal, 106%; in the experiment on COLO 205 colon, 114%; in the experiment with DU-145 prostate, 108%; with K-562 leukemia, 102%; in the experiment with MALME-3M melanoma it was 109%. In addition, the growth is 105% in the experiment on MDA-MB-231 breast; 114% in the experiment on RXF 393 renal; 105% in the experiment on SF-268 CNS; 96.3% in the experiment with SF-295 CNS; 102% in the experiment with SF-539 CNS; 92.1% with UACC-257 melanoma. The growth in the experiment on M14 melanoma and with HCT-15 colon was 106% in each case.
Turning to `NC(=O)c1ccccc1NC(=O)c1ccccc1Cl`, the growth in the experiment with NCI-H23 lung was 104%; in the experiment with NCI-H226 lung it was 105%; in the experiment on NCI-H322M lung, 109%; with HOP-62 NSCLC, 112%; with NCI-H460 lung it was 114%; with NCI-H522 lung, 96.5%. Moreover, the growth in the experiment on A549/ATCC NSCLC was 98.3%; in the experiment with 786-0 renal, 102%; in the experiment on COLO 205 colon it was 121%; in the experiment on DU-145 prostate, 113%; with K-562 leukemia, 89.9%; with MALME-3M melanoma it was 130%. Besides, the growth was 99.6% in the experiment on MDA-MB-231 breast; 82.1% in the experiment with RXF 393 renal; 108% in the experiment with SF-268 CNS; 90.5% with SF-295 CNS; 109% with SF-539 CNS; 88.7% in the experiment on UACC-257 melanoma. Also, the results for the growth with M14 melanoma and in the experiment on HCT-15 colon were 112% and 95.6%, respectively.
Consider `CCC(C)CC(C)C(=O)c1c(O)ccn(OC)c1=O` (stereo not given), for which the growth is 84.7% in the experiment on NCI-H23 lung; 84.2% in the experiment with NCI-H226 lung; 69.2% in the experiment with NCI-H322M lung; 54.8% with HOP-62 NSCLC; 77.8% with NCI-H460 lung; 90.9% in the experiment with NCI-H522 lung. Moreover, the growth is 90.8% in the experiment with A549/ATCC NSCLC; 101% with 786-0 renal; 109% in the experiment on COLO 205 colon; 66.8% in the experiment with DU-145 prostate; 69.3% in the experiment with K-562 leukemia; 80.7% in the experiment with MALME-3M melanoma. Further, the growth is 61.7% with MDA-MB-231 breast; 72.5% in the experiment with RXF 393 renal; 54.2% with SF-268 CNS; 87.1% with SF-295 CNS; 63.2% in the experiment with SF-539 CNS; 97.7% in the experiment on UACC-257 melanoma. Moreover, the growth is 71.1% in the experiment on M14 melanoma and 29.9% in the experiment with HCT-15 colon.
As to `O=C(Nc1cccc2ccccc12)c1cc2c(cc1Br)OCO2`, the growth in the experiment on NCI-H23 lung is 88.6%; with NCI-H226 lung, 81%; in the experiment on NCI-H322M lung, 97.8%; in the experiment on HOP-62 NSCLC, 125%; in the experiment on NCI-H460 lung, 92.9%; in the experiment on NCI-H522 lung it was 103%. Moreover, the growth in the experiment on A549/ATCC NSCLC was 113%; in the experiment with 786-0 renal, 158%; with COLO 205 colon, 76.2%; in the experiment with DU-145 prostate it was 103%; in the experiment with K-562 leukemia it was 97.8%; in the experiment with MALME-3M melanoma it was 89.4%. In addition, the growth is 102% with MDA-MB-231 breast; 126% in the experiment with RXF 393 renal; 104% in the experiment with SF-268 CNS; 107% in the experiment on SF-295 CNS; 78.6% in the experiment on SF-539 CNS; 114% with UACC-257 melanoma. For the same molecule, the growth in the experiment with M14 melanoma was 162%; in the experiment on HCT-15 colon it was 104%.
For `O=C(CCc1nnc(Cn2cncn2)o1)c1nc2ccccc2[nH]1`, the growth is 102% in the experiment with NCI-H23 lung; 101% in the experiment on NCI-H226 lung; 115% in the experiment with NCI-H322M lung; 103% with HOP-62 NSCLC; 108% with NCI-H460 lung; 95.5% with NCI-H522 lung. Moreover, the growth is 105% with A549/ATCC NSCLC; 104% in the experiment with 786-0 renal; 124% with COLO 205 colon; 109% in the experiment on DU-145 prostate; 104% in the experiment with K-562 leukemia; 92% in the experiment on MALME-3M melanoma. Besides, the growth in the experiment with MDA-MB-231 breast is 98.7%; in the experiment on RXF 393 renal, 121%; in the experiment on SF-268 CNS, 105%; with SF-295 CNS it was 103%; with SF-539 CNS, 103%; with UACC-257 melanoma it was 112%. Further, the growth was 111% in the experiment with M14 melanoma and 102% in the experiment on HCT-15 colon.
Turning to `COc1ccc(-c2nn(-c3ccccc3)cc2/C=C2\SC(=S)N(CCc3ccc(O)cc3)C2=O)cc1`, the growth in the experiment on NCI-H23 lung was 89.2%; in the experiment on NCI-H226 lung, 86.7%; with NCI-H322M lung, 88.6%; in the experiment with HOP-62 NSCLC it was 97.1%; in the experiment on NCI-H460 lung, 81.7%; in the experiment with NCI-H522 lung it was 64.7%. Moreover, the growth is 81.2% in the experiment on A549/ATCC NSCLC; 93.7% in the experiment on 786-0 renal; 108% in the experiment with COLO 205 colon; 93.3% with DU-145 prostate; 66% in the experiment with K-562 leukemia; 85.1% in the experiment on MALME-3M melanoma. Further, the growth in the experiment with MDA-MB-231 breast is 75.4%; with RXF 393 renal, 92.5%; in the experiment with SF-268 CNS, 81.4%; in the experiment on SF-295 CNS it was 80.2%; with SF-539 CNS, 87.2%; in the experiment on UACC-257 melanoma, 93.7%. Besides, the growth in the experiment with M14 melanoma was 91.3%; in the experiment with HCT-15 colon, 77.7%.
